This passage reports activity score results from PubChem BioAssay AID1814 (Broad Institute, 2009).

Out of some 300,000 compounds screened, about 22,000 (7.3%) were called active. Inconclusive results (about 2%) are left out. Rule as the data show it: active = activity score below about -60%; inconclusive = mostly about -28% to -61%; inactive = positive scores. Shown is part of a subset that was picked to be rich in actives.

The nature of the assay: Activators via SNCA 5'UTR binding, MLPCN (AID 1814). The note with it: alpha-synuclein 5'UTR reporter, activators screen; stronger effect = lower value; tested at 7.5 µM.
In the case of `CC(C)(C)c1ccc(OC(=O)N2CCCCC2)cc1`, the activity score was -192% (active).

Turning to `O=Cc1cn(Cc2ccc(F)cc2Cl)c2ccccc12`, the activity score is 61.1% (inactive).

Consider `N#CC1=C(N)Oc2c(c(=O)oc3ccccc23)C1c1ccccc1OC(=O)c1cccs1` (stereo not given), for which the activity score is -63% (active).

For `C/C(=N/O)c1ccc2ccc3ccccc3c2c1`, the activity score is -104% (active).

Take `COc1cccc(-c2nc3ccc(N4CCN(C)CC4)cc3[nH]2)c1`: the activity score was 68.9% (inactive).

In the case of `CN(C)CC1Oc2ccccc2OC1(O)c1ccccc1` (stereo not given), the activity score was -101% (active).

Regarding `c1ccc2sc(C3CCCNC3)nc2c1` (stereo not given), the activity score was -63% (active).

`O=C(Nc1cccc2ccccc12)N1CCC2(CC1)OCCO2`: the activity score was -71.1% (active).

Turning to `CCCCCCCCCCCCn1ccc(=N)cc1`, the activity score is 104% (inactive).

Consider `c1cc2c(cc1[C@H]1OC[C@H]3[C@@H]1CO[C@@H]3c1ccc3c(c1)OCO3)OCO2`, for which the activity score is 72.8% (inactive).

Regarding `Cc1nc2ccc(N3CCN(C)CC3)cc2nc1C`, the activity score is -72% (active).

In the case of `CCCCCn1c(=O)c(C(=O)Nc2c(C)n(C)n(-c3ccccc3)c2=O)c(O)c2ccccc21`, the activity score was -108% (active).

For the compound `CCOc1ccc(-c2cc(C)[n+](CCN(CC)CC)c(-c3ccc(OCC)cc3)c2)cc1`, the activity score was 95.2% (inactive).

As to `CN(C)C(=O)Oc1ccc2c(c1)O/C(=C\c1ccccc1)C2=O`, the activity score is -101% (active).

`O=C1NC(=O)N(CCc2ccc(F)cc2)C(=O)/C1=C/C=C/c1ccccc1`: the activity score is -115% (active).
